# Article PMC5540273 (PLoS ONE, 2017)
# System: RIOK1
# Conditions: concentration: 1 μM, replicates: in singlicate; n = 1
# 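Note: KINOMEscan kinase panel screen.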
row,Compound,%Inh
1,COCCOCCOc1cc2ncc3c4ccc(C#N)cc4[nH]c3c2cc1OC,99.4%
2,CCn1c(-c2nonc2N)nc2c(C#CC(C)(C)O)ncc(OCCCCN)c21.O=C(O)C(F)(F)F.O=C(O)C(F)(F)F [GSK507274],16%
3,Cn1cc(-c2[nH]c3cc(NC(=O)[C@H](N)C4CCCCC4)cc4c3c2C=NNC4=O)cn1,93.7%
4,COc1cc(Nc2ncc3c(C)nc(-c4cc5ccccc5[nH]4)n3n2)cc(OC)c1OC [GW869516],35%
5,COc1ccc(Nc2nccc(NCCNC(=O)c3cc4ccccc4s3)n2)cc1 [GSK1379896],19%
6,Cl.Cl.NCC(C(=O)Nc1cc(Br)c(-c2ccnc3[nH]ccc23)s1)c1ccccc1 (stereo not shown) [GSK1269851],95.7%
7,Cc1ccc(C)c(NC(=O)NC2CCN(c3ccnc(Nc4ccc(F)cc4)n3)C2)c1 (stereo not shown) [GSK1379720],23%
8,CN1CCN(CCCNc2nccc(-c3c(-c4ccc(F)cc4)nn4cc(C(F)(F)F)ccc34)n2)CC1 [GW621581],28%
9,O=C(Nc1cccc(-c2nn3ccccc3c2-c2ccnc(Nc3cccc(F)c3)n2)c1)c1c(F)ccc(F)c1Cl [GSK357952],24%
10,Nc1ncc(-c2cccnc2)c2scc(-c3ccc4c(c3)CCN4C(=O)Cc3ccccc3)c12 [GSK683281],35%
11,Cc1cccc(Nc2nc(N[C@H]3CCNC3)ncc2C(N)=O)c1.Cl [GSK2197149],99.8%
12,Cc1ccc(C(=O)N2CC[C@@H](O)C2)cc1-n1c(C)cc(OCc2ccc(F)cc2F)c(Br)c1=O,12%
13,Cl.c1ccc(-c2ccc3c(Nc4ccc5[nH]ccc5c4)ccnc3c2)nc1 [GW440138],4%
14,Cl.NC(=O)c1cccc(Nc2nccc(Nc3ccc(Oc4c(Cl)cccc4Cl)c(Cl)c3)n2)c1 [GW659009],56%
15,CSc1cccc2c(-c3ccncn3)c(-c3ccc(F)cc3)nn12 [GW514786],45%
16,Cl.Cl.NCC(NCc1ccc(-c2ccnc3[nH]ccc23)s1)c1ccccc1 (stereo not shown) [GSK1321565],100%
17,COC(=O)Nc1nc2ccc(Oc3ccc(NC(=O)Nc4cc(C(F)(F)F)ccc4F)cc3)cc2n1C.Cl [GW692089],0%
18,O=C(Nc1n[nH]c2cc(-c3ccoc3)ccc12)C1CC1 [SB-738481],68%
19,Fc1ccc(-c2ncn(C3CCNCC3)c2-c2ccnc(Oc3ccc(-c4ccccc4)cc3)n2)cc1 [SB-245391],7%

row,Compound,%Inh
1,Cn1cc(-c2ccc3c(c2)CCN3C(=O)Cc2cccc(Cl)c2)c2c(N)ncnc21 [GSK2606590],6%
2,Cc1ccc(S(=O)(=O)Nc2ccc(Nc3nccc(Nc4cccc5[nH]ncc45)n3)cc2)cc1 [GSK581271],78%
3,O=C(O)C(F)(F)F.O=C(O)C(F)(F)F.O=c1[nH]ccc2nc(N[C@@H]3CCCNC3)nc(Nc3ccc(S(=O)(=O)N4CCOCC4)cc3)c12 [GSK2177277],100%
4,C[C@@H](Oc1cc(-n2cnc3cc(-c4ccnc(NCCS(C)(=O)=O)c4)ccc32)sc1C(N)=O)c1ccccc1Cl [GSK907232],90.6%
5,c1ccc(-c2cnc3nccnn23)cc1 [AH20685],0%
6,CCCCc1nn2ncccc2c1-c1ccnc(Nc2ccc(N3CCN(C)CC3)cc2)n1 [GW684941],52%
7,Cc1occc1-c1ncc(OC[C@@H](N)Cc2c[nH]c3ccccc23)cc1-c1ccc2[nH]nc(C)c2c1.O=C(O)C(F)(F)F [GSK682037],95.1%
8,Oc1cc(Nc2ccnc3cc(I)ccc23)ccc1F [GW552771],25%
9,Cc1ccc(C(=O)Nc2ccc(Nc3ccnc4cc(-c5nccs5)ccc34)cc2O)cc1.Cl [GW494702],27%
10,c1ccc(-c2n[nH]cc2Nc2ccnc3ccccc23)nc1 [GW694077],99.2%
11,C[C@@H]1CC[C@@H](C(=O)Nc2ccccc2)CN1c1cc(-c2ccc3c(N)n[nH]c3c2)nc(N)n1 [GSK2286062],48%
12,CN(C)S(=O)(=O)c1cc(-c2ccc3nccc(-c4cccc(S(N)(=O)=O)c4)c3c2)cnc1N [GSK1669921],36%
13,CCS(=O)(=O)c1ccc(OC)c(Nc2nccc(-c3c(-c4cccc(NC(=O)c5c(F)cccc5F)c4)nn4ncccc34)n2)c1 [GSK326180],30%
14,COc1cccc(C2=C(Nc3ccc(Cl)c(C(=O)O)c3)C(=O)NC2=O)c1 [SB-390769],0%
15,COc1cccc(NC(=O)NC2CCN(c3ccnc(Nc4cc(OC)c(OC)c(OC)c4)n3)C2)c1 (stereo not shown) [GSK1379763],85%
16,Cn1cc(-c2ccc3c(c2)CCN3C(=O)Cc2cccc(F)c2)c2c(N)ncnc21 [GSK2603358],7%
17,CC(=O)N1CCN(c2ccc(Nc3nccc(-c4sc(C(C)C)nc4-c4cccc(NS(=O)(=O)c5cccc(Cl)c5)c4)n3)cn2)CC1 [GSK1660437],19%
18,CN(C)Cc1ccc(-c2ccc3c(Nc4ccc(Oc5ccccn5)cc4)ccnc3c2)o1 [GW567148],8%
